In the library only some 7.3% were active in any assay of this set; here they are far more common.
FMDV inh: High Throughput Screening for Foot and Mouth Disease Virus Antivirals; FMDV antiviral cell-based qHTS; Potency, µM (top dose mostly 57.9 µM), for inactives: at the highest dose activity change, negative = inhibition, actives largely listed as inhibitors; 410,000 tested, 1.2% active; calls by dose curve; tested in HEK293T cells; also: read-out not given here; potency is read from the fitted curve at half-maximal effect; nearly all actives have a fitted effect of over 45% in size
Vaccinia Venus: qHTS for Stage-Specific Inhibitors of Vaccinia Orthopoxvirus: Venus Reporter Primary qHTS. Vaccinia virus Venus reporter expression, fluorescence. AID 720580, 2013. Potency, µM (highest dose often 36.5 µM), without a hit: at the top dose activity change, negative = inhibition, actives largely listed as inhibitors. 330,000 tested, 0.46% active; calls by dose curve; tested in A549 cells; also: potency is read from the fitted curve at half-maximal effect; nearly all actives have a fitted effect of over 30% in size
Vaccinia mCherry: qHTS for Stage-Specific Inhibitors of Vaccinia Orthopoxvirus: mCherry Reporter Primary qHTS | AID 720579, 2013 | Vaccinia virus mCherry reporter infection, fluorescence | Potency, µM (titrated, usually from 36.5 µM), inactives show at the highest dose activity change, negative = inhibition, most hits filed as inhibitors | 310,000 tested, 0.63% active; calls by dose curve; tested in A549 cells; also: potency is read from the fitted curve at half-maximal effect; nearly all actives have a fitted effect of over 35% in size
HCMV inh: qHTS Assay for inhibitors of the human cytomegalovirus (HCMV) | activity change, negative = inhibition, % at 57.5 µM | 410,000 tested, 4.5% active | HFF cells, HCMV-luciferase reporter, 72 h; stronger effect = lower value | AID 1259415, 2018; in the data active = activity change below about -60%; inconclusive = no clear call, values can overlap the other calls; inactive = above about -39%
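Two compound doses tested in HFFs infected with HCMV-luciferase, MOI 1 PFU/cell, 72 h at 37C. Lysate luminescence read with OneGlo; data normalized against buffer-only and 10uM Salinomycin inhibitor controls.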
HCV inh: qHTS Assay for Inhibitors of Hepatitis C Virus (HCV). Huh7.5.1 HCVcc-Cre infection, luciferase reporter, 44 h. Potency, µM (top dose mostly 41.8 µM), for the others: at the highest dose activity change, negative = inhibition, actives largely listed as inhibitors. 340,000 tested, 3.4% active. AID 651820, 2012; active = well fitted inhibition curve with a large enough effect; inconclusive = small, poorly fitted or top-dose-only effect, or another doubt; inactive = no such curve, though single readings can be large or run the other way; also: potency is read from the fitted curve at half-maximal effect
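Cells (1,000/well) were plated 4 h before compound, then infected with HCVcc-Cre virus (~0.5 moi). After 44 h further culture, infection was read as luciferase luminescence following a 15 min substrate incubation at room temperature.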
* hit, by the source's call; [ ] = remark or other dose. % is scaled to controls: 0 for no effect and ±100 for the full control effect.

`CCN1CCN(c2ccc(NC(=O)c3ccc(Cl)c(S(=O)(=O)N4CCCC4)c3)cc2)CC1` gave FMDV inh inconclusive, Vaccinia Venus -18.5%, Vaccinia mCherry -0.4%, HCMV inh -22.4 and HCV inh 17.8µM*.
For CC(C)(C)OC(=O)COc1cc(OCC(=O)OC(C)(C)C)c2c(=O)cc(-c3ccccc3)oc2c1 the results were FMDV inh inconclusive, Vaccinia Venus 11.2µM*, Vaccinia mCherry inconclusive, HCMV inh -26.1 and HCV inh 10µM*.
Screening CCOc1ccc(-n2nc3c(Cl)nnc(C)c3c2C)cc1 returned FMDV inh -17.2%, Vaccinia Venus -15.5%, Vaccinia mCherry -6.1%, HCMV inh inconclusive and HCV inh -12.9%.
For O=C(CN1C(=O)CSc2ncccc21)Nc1ccccc1F the results were FMDV inh 4.7%, HCMV inh -18.8 and HCV inh 15.1%.
For Cc1ccc(N(Cc2ccco2)C(=O)c2ccc(N3CCCCC3)c([N+](=O)[O-])c2)cc1 the results were FMDV inh 36.7%, HCMV inh -65.6* and HCV inh inconclusive.
O=C(CSCc1ccc([N+](=O)[O-])cc1)N/N=C/c1ccncc1 was read as FMDV inh -18.7%, Vaccinia Venus -7.3%, Vaccinia mCherry inactive, HCMV inh -62.7* and HCV inh 3.4%.
COc1cc2nc(N(C)C)nc(N)c2cc1OC was read as FMDV inh 0.0%, Vaccinia Venus -37.8%, HCMV inh -93.6* and HCV inh inconclusive.
For C#CC[N+](C)(C)CCCCCCCC the results were FMDV inh -21.6%, HCMV inh -76.9* and HCV inh -17.0%.
NNC(=O)c1[nH]c2ccccc2c1-c1ccccc1 was read as FMDV inh -19.5%, Vaccinia Venus inconclusive, Vaccinia mCherry -12.5%, HCMV inh -95.2* and HCV inh -4.4%.
`O=C1OC(Nc2nc(-c3ccc(F)cc3)cs2)c2ccccc21` (centres undefined) gave FMDV inh -19.2%, Vaccinia Venus inconclusive, Vaccinia mCherry inconclusive, HCMV inh -91.2* and HCV inh -6.9%.
`Cn1c(Cl)nc2ccccc21` gave FMDV inh 0.0%, HCMV inh 32.4 and HCV inh -4.2%.
COc1ccc(Nc2nc(N)c(C(=O)c3ccc(F)cc3)s2)cc1 was read as FMDV inh 13.2%, Vaccinia Venus inconclusive, Vaccinia mCherry inconclusive, HCMV inh 17.9 and HCV inh -26.6%.
COc1cc(/C=N/NC(=O)c2cc(-c3ccccc3)nc3ccccc23)cc(OC)c1O was read as FMDV inh -2.0%, HCMV inh 12.0 and HCV inh -2.9%.
O=C1NC[C@@H](CCCCN2CCN(CCc3ccccc3)C(=O)C2=O)N(CCC2CCCCC2)C1=O was read as FMDV inh 18.0%, Vaccinia Venus -3.9%, Vaccinia mCherry -7.4% and HCMV inh 7.5.
`O=C(CSc1ccc(Br)cc1)NCC1(N2CCCCC2)CCCCC1` gave FMDV inh -22.2%, Vaccinia Venus -15.3%, Vaccinia mCherry -23.2%, HCMV inh -10.9 and HCV inh -24.9%.
For O=[N+]([O-])c1ccc(O)c(C2CCCCC2)c1 the results were FMDV inh inconclusive, Vaccinia Venus inconclusive, Vaccinia mCherry inconclusive, HCMV inh -93.6* and HCV inh inconclusive.
CCOC(=O)c1ccccc1NC(=O)NC(C)c1c(-n2cccc2)sc(C)c1C (centres undefined) was read as FMDV inh -18.9%, Vaccinia Venus -6.3%, Vaccinia mCherry -9.1% and HCMV inh -4.3.
`CCc1nn(CC(=O)NC2CC2)c(=O)c2cc3c(OC)cccc3n12` gave FMDV inh 0.0%, Vaccinia Venus -4.2%, Vaccinia mCherry 1.0% and HCMV inh 11.6.
Screening Cc1ccc(Cl)cc1N1CCN(C(=O)c2noc(C)c2[N+](=O)[O-])CC1 returned FMDV inh 4.1%, HCMV inh -104.6* and HCV inh 10µM*.
`O=[N+]([O-])c1ccc(O)c(/C=N/Nc2ccc(Cl)nn2)c1` gave FMDV inh 44.3%, Vaccinia Venus inconclusive, Vaccinia mCherry 1.12µM*, HCMV inh -101.5* and HCV inh 3.98µM*.
`Cc1ccc2cc(C3C(C#N)=C(N)Oc4c3ccc3cccnc43)c(=O)[nH]c2c1` (centres undefined) gave FMDV inh -16.7%, Vaccinia Venus -29.9%, Vaccinia mCherry -27.6%, HCMV inh -103.5* and HCV inh 11.2µM*.
For Cc1nc(N2CCCCC2)c2c(C)c(C(=O)Nc3ccc4c(c3)OCCO4)sc2n1 the results were FMDV inh 0.0%, HCMV inh -61.4* and HCV inh inconclusive.
Screening CCN(CC)S(=O)(=O)c1cccc(-c2nnc(SCCOc3ccccc3C)o2)c1 returned FMDV inh -27.3%, HCMV inh inconclusive and HCV inh 12.6µM*.
`C=CCn1c2ccccc2c(=O)c2cc(C#CC3(O)CCCCC3)ccc21` gave FMDV inh -15.8%, Vaccinia Venus inconclusive, Vaccinia mCherry -16.9%, HCMV inh 20.2 and HCV inh 10µM*.
Screening CCCCCCN1CCN(C2CN(Cc3cn(Cc4cccc(C(F)(F)F)c4)nn3)S(=O)(=O)C2)CC1 (centres undefined) returned FMDV inh -24.8%, Vaccinia Venus -6.8%, Vaccinia mCherry -2.0% and HCMV inh -24.2.
`Cc1cc(C)c(OCC(=O)Nc2cccc(NC(=O)c3ccco3)c2)c(Br)c1` gave FMDV inh inconclusive, Vaccinia Venus -24.8%, Vaccinia mCherry inconclusive, HCMV inh -75.9* and HCV inh inconclusive.
COc1ccc(-c2cc(CNC(=O)CCl)on2)cc1 was read as FMDV inh inconclusive, Vaccinia Venus 8.91µM*, HCMV inh -62.6* and HCV inh inconclusive.
For Cc1nn(-c2ccccc2)nc1CNC(=O)c1ncoc1-c1ccccc1 the results were FMDV inh inconclusive, HCMV inh -21.7 and HCV inh 10µM*.
Cc1cccc(-c2nc3c4ccccc4nc(N4CCN(c5cccc(Cl)c5)CC4)n3n2)c1 was read as FMDV inh -17.7%, Vaccinia Venus -9.1%, Vaccinia mCherry -14.9% and HCMV inh -61.5*.
For CCOC(=O)/C(=C/c1ccc(OC(F)F)cc1)C1=Nn2c(nnc2-c2ccc(Cl)cc2)SC1 the results were FMDV inh 12.6µM*, Vaccinia Venus 11.2µM*, Vaccinia mCherry inconclusive, HCMV inh -97.8* and HCV inh inconclusive.
For CCOc1ccc(OCCC(=O)OCC(=O)Nc2ccc(Cl)cn2)cc1 the results were FMDV inh -13.7%, Vaccinia Venus -17.7%, Vaccinia mCherry inactive, HCMV inh -19.6 and HCV inh 12.5%.
CCOCc1cc(CN2CCN(c3cccc(Cl)c3)CC2)c(O)c2ncccc12 was read as FMDV inh -22.9%, Vaccinia Venus -21.5%[7.34 µM], Vaccinia mCherry inconclusive and HCMV inh -100.2*.

High-throughput results from PubChem BioAssay.
